PubChem BioAssay AID602340 (Broad Institute, 2012)
Hit rate of the full screen: of about 330,000 compounds, about 2,600 (0.79%) were called active.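 Rule for the calls: active = mean ATP rescue above about 67%, or every replicate alone reaching that limit (limit read from the data, passing the limit was not always enough); inconclusive = no clear call, values can overlap the other calls; inactive = mean under the limit and some replicate under it.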 For the sample, actives were picked, then their nearest neighbours and some compounds at random.

Assay: suppressors of statin myotoxicity in C2C12 myotubes, primary screen, cell-based, single point, plate reader (AID 602340);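 note: myotubes were challenged with 10 µM simvastatin during compound exposure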
Settings: C2C12 myotubes + simvastatin, ATP luminescence, 48 h; at 7.49 µM; active compounds read high
For `O=C(O)[C@H]1[C@H](CO)[C@H]2Cn3c(ccc(-c4ccccc4)c3=O)[C@@H]1N2S(=O)(=O)c1ccccc1F`, the rescue of ATP level was 21.2% (inactive).
For `COc1ccc(C(=O)C2CN(C)CC2C(=O)c2ccc(OC)cc2)cc1` (stereo not given), the rescue of ATP level was 152% (active).
In the case of `COc1cccc(C(c2nnnn2-c2ccc3c(c2)OCCO3)N2CCC3(CC2)C(=O)NCN3c2ccccc2)c1OC` (stereo not given), the rescue of ATP level is reported as -28% (inactive).
In the case of `COc1cccc(-c2ccc3n(c2=O)C[C@H]2[C@H](CO)[C@@H](C(=O)O)[C@@H]3N2C(=O)c2cnccn2)c1`, the rescue of ATP level is reported as 13.9% (inactive).
In the case of `CCn1cc(CN2CCCC(C(=O)c3cccc(C(F)(F)F)c3)C2)cn1` (stereo not given), the rescue of ATP level is reported as -1.69% (inactive).
For `COc1ccc(C(=O)CC2C(=O)N(C)C(=O)N(C)C2=O)cc1`, the rescue of ATP level was -12% (inactive).
With `Cc1ccc(C2CN(C)CC2C(=O)c2ccc(F)cc2)cc1` (stereo not given) the rescue of ATP level was -5.74% (inactive).
With `Cc1cc(OCc2cc(C(=O)O)oc2C)c2c3c(c(=O)oc2c1)CCCC3` the rescue of ATP level was 23.5% (inactive).
With `CCN1CCN(C(=O)Cc2coc3cc(C)cc(C)c23)CC1` the rescue of ATP level was 104% (active).
With `COc1ccccc1CN1CCN(C(=O)Cc2ccccc2)CC1` the rescue of ATP level was -9.85% (inactive).
